Data published in the supplement of paper PMC10127200.
Structures can show the parent of a compound that is named as a salt.

Columns and labels:
Test in all cases: Euclidean distance of Cell Painting phenotypic profile (signed KS, 77 features) to DMSO centroid (dimensionless distance); 5 or 10 uM (library dependent); higher = stronger phenotypic change vs DMSO (phenoactivity)
Settings in all cases: 48 h
786-O = tested on: 786-O
How it was run: (§1)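 Phenoactivity is computed as Euclidean distance to the median vehicle profile. The profiles, drawn from 77 Harmony features scored as signed Kolmogorov-Smirnov statistics versus same-plate vehicle wells, were corrected for plate position, correlation-weighted and replicate-averaged at the top dose. Stained cells were imaged confocally at 20X (9 fields/well) after 48 h with library compounds at 10 or 5 uM, 0.1% DMSO final, in five cancer lines and a healthy fibroblast line.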

A549 = tested on: A549
How it was run: as §1

DU145 = tested on: DU145
How it was run: as §1

FB = tested on: FB
How it was run: as §1

HEPG2 = tested on: HEPG2
How it was run: as §1

OVCAR4 = tested on: OVCAR4
How it was run: as §1

SMILES	Euclidean distance (786-O)	Euclidean distance (A549)	Euclidean distance (DU145)	Euclidean distance (FB)	Euclidean distance (HEPG2)	Euclidean distance (OVCAR4)
NC(=O)N1CCC(CC(=O)N2CCC([C@H]3c4ncc(Br)cc4CCc4cc(Cl)cc(Br)c43)CC2)CC1 [Lonafarnib]	2.24	1.63	1.33	2.36	1.1	1.63
CC[N+](CC)(CC)CC [Tetraethylammonium bromide]	1.58	0.816	0.857	0.968	1.11	0.715
CCN(CC)Cc1cc(Nc2ccnc3cc(Cl)ccc23)ccc1O [Amodiaquine]	2.2	2.16	1.37	3.19	2.51	2.02
Cc1ccccc1C(=O)Nc1ccc(C(=O)N2CCCC(O)c3cc(Cl)ccc32)c(C)c1 (stereo not drawn) [Tolvaptan]	1.6	0.937	0.873	1.14	0.957	0.738
CC(C(=O)O)c1ccc(CC2CCCC2=O)cc1 (stereo not drawn) [Loxoprofen]	1.12	0.954	0.808	1.12	0.384	0.794
CC(C)(C)CC(C)(C)c1ccc(OCCOCC[N+](C)(C)Cc2ccccc2)cc1 [Benzethonium Chloride]	3.02	2.7	2.15	1.82	2.43	2.37
CC(C)=CCOc1ccc(/C=C/C(=O)c2ccc(OCC=C(C)C)cc2OCC(=O)O)cc1 [Sofalcone]	1.25	1.09	0.847	1.01	0.922	1.08
CS(=O)(=O)N1CCc2c(-c3cnc(N)nc3)nc(N3CCOCC3)nc21	1.32	2.54	0.984	2.13	0.817	2.01
C/C1=C2N=C(/C=C3N=C(/C(C)=C4\[N-]C(C(CC(N)=O)C4(C)CCC(=O)NCC(C)OP(=O)([O-])OC4C(CO)OC(n5cnc6cc(C)c(C)cc65)C4O)C4(C)N=C1C(CCC(N)=O)C4(C)CC(N)=O)C(CCC(N)=O)C\3(C)C)C(CCC(N)=O)C/2(C)CC(N)=O.[CH3-].[Co+3] (stereo not drawn) [Methylcobalamin]	0.89	0.91	1.12	0.99	1.02	0.959
CS(=O)(=O)c1ccc(-c2cnc(N)c(C(=O)Nc3ccccc3)n2)cc1	0.811	2.05	1.29	1.27	1.07	1.23
CCS(=O)(=O)Nc1ccc2c(c1)/C(=C(/Nc1ccc(CN3CCCCC3)cc1)c1ccccc1)C(=O)N2 [Hesperadin]	3.36	3.8	2.47	3.41	2.69	3.25
OC(c1cc(C(F)(F)F)nc2c(C(F)(F)F)cccc12)C1CCCCN1 (stereo not drawn) [Mefloquine HCl]	2.22	2.49	1.85	2.46	4.9	2.05
COc1cccc(C=NCCN=Cc2cccc(OC)c2[O-])c1[O-].[Cl-].[Mn+3]	1.28	0.596	0.577	0.887	2.11	1.14
CCn1cc(C(=O)O)c(=O)c2cc(F)c(N3CCNCC3)nc21 [Enoxacin]	1.03	0.783	1.59	0.837	2.02	1.35
CCC[C@@H](C=O)NC(=O)[C@H](CC(C)C)NC(=O)[C@H](CC(C)C)NC(=O)OCc1ccccc1	5.22	4.01	5.17	4.63	4.52	5.15
CC(C)(Sc1ccncc1-c1ccc(C#N)c2ccccc12)C(=O)O [Verinurad (RDEA3170)]	0.821	0.673	0.864	1.25	0.457	1.2
N#CC(c1ccnc(OCc2ccc(CN3CCOCC3)cc2)n1)c1nc2ccccc2s1 (stereo not drawn) [Bentamapimod]	1.54	1.83	1.31	1.81	1.38	1.36
Nc1c2c(nc3ccccc13)CCCC2 [Tacrine HCl]	0.888	0.485	0.636	1.21	0.472	1.16
C[C@@H]1C[C@H]2[C@@H]3C[C@H](F)C4=CC(=O)C=C[C@]4(C)[C@@]3(F)[C@@H](O)C[C@]2(C)[C@@]1(OC(=O)c1ccco1)C(=O)SCF [fluticasone furoate]	2.17	2.7	2.56	2.29	1.53	1.72
CCS(=O)(=O)N1CCN(c2ccc(Nc3ncc(C(N)=O)c(NC4CC4)n3)cc2)CC1	2.57	3.03	3.16	2.62	2.51	3.39
COc1cccc(OC)c1C(=O)OCc1cc(O)ccc1O[C@@H]1O[C@H](CO)[C@@H](O)[C@H](O)[C@H]1O [Curculigoside]	0.665	0.731	0.819	0.662	0.446	1.36
CCNC(=O)[C@@H]1CCCN1C(=O)[C@H](CCCN=C(N)N)NC(=O)[C@H](CC(C)C)NC(=O)[C@@H](C)NC(=O)[C@H](Cc1ccc(O)cc1)NC(=O)[C@H](CO)NC(=O)[C@H](Cc1c[nH]c2ccccc12)NC(=O)[C@H](Cc1cnc[nH]1)NC(=O)[C@@H]1CCC(=O)N1 [Alarelin Acetate]	0.728	1.38	0.974	2.05	1.87	1.24
O=C(O)c1cccnc1 [Nicotinic Acid]	1.53	0.435	1.08	0.953	1.92	1.03
CC(C)(Oc1ccc(C(=O)c2ccc(Cl)cc2)cc1)C(=O)O [Choline Fenofibrate]	0.954	0.724	0.985	1.28	0.32	0.848

SMILES	Euclidean distance (786-O)	Euclidean distance (A549)	Euclidean distance (DU145)	Euclidean distance (FB)	Euclidean distance (HEPG2)	Euclidean distance (OVCAR4)
O=P(O)(O)OC(Cn1cncn1)(Cn1cncn1)c1ccc(F)cc1F [Fosfluconazole]	1.39	0.635	1.39	0.872	0.852	1.23
O=C(CO)[C@@H](O)[C@H](O)[C@H](O)CO [Fructose]	1.08	0.996	0.637	0.813	0.424	1.17
CC1(C)S[C@@H]2[C@H](NC(=O)COc3ccccc3)C(=O)N2[C@H]1C(=O)O [Penicillin V potassium salt]	1.25	1.22	1.35	0.767	0.481	1.67
CC(C)CN(C[C@@H](OP(=O)(O)O)[C@H](Cc1ccccc1)NC(=O)O[C@H]1CCOC1)S(=O)(=O)c1ccc(N)cc1 [Fosamprenavir calcium salt]	1.44	0.901	1.21	0.737	0.527	1.41
CN1C(N)=N[C@](C)(c2cc(NC(=O)c3ccc(F)cn3)ccc2F)CS1(=O)=O [Verubecestat (MK-8931)]	0.523	0.58	0.609	0.675	0.509	0.924
O=C(Nc1ccccc1)c1ccccc1O [Salicylanilide]	0.807	0.631	0.393	0.532	0.798	0.892
CN(C)CC[C@H](CSc1ccccc1)Nc1ccc(S(=O)(=O)NC(=O)c2ccc(N3CCN(Cc4ccccc4-c4ccc(Cl)cc4)CC3)cc2)cc1[N+](=O)[O-]	0.812	2.83	1.36	0.853	0.522	1.01
O=C1c2cccc3c2[C@H](CCC3)CN1[C@@H]1CN2CCC1CC2 [Palonosetron HCl]	1.56	0.602	0.971	0.972	1.29	1.22
O=C(Nc1ccc(-c2ccnc(Nc3ccc(N4CCOCC4)cc3)n2)cc1)C1CCCN1 (stereo not drawn)	0.834	1.49	1.24	1.52	1.48	0.844
NS(=O)(=O)c1cc2c(cc1Cl)N=CNS2(=O)=O [Chlorothiazide]	1.21	0.957	1.22	1.35	0.662	0.734
COc1ccccc1Oc1c(NS(=O)(=O)c2ccc(C(C)(C)C)cc2)nc(-c2ncccn2)nc1OCCO [Bosentan Hydrate]	1.35	0.814	0.826	0.916	0.41	1.04
CCCC(CCC)C(=O)O [Divalproex Sodium]	1.31	0.566	0.425	0.846	0.404	0.812
CN(C)CCN(Cc1ccc(Cl)cc1)c1ccccn1 [Chloropyramine hydrochloride]	0.88	1.23	1.39	1.03	0.594	1.1
CCn1c(-c2nonc2N)nc2c(C#CC(C)(C)O)ncc(OC[C@H]3CCCNC3)c21	3.05	2.49	1.16	2	1.95	2.14
OC[C@@H](O)[C@@H](O)[C@H](O)[C@@H](O)CO [Sorbitol]	1.36	0.586	0.79	0.737	0.791	1.21
CC(C)Cn1cnc2c(N)nc3ccccc3c21 [Imiquimod]	0.967	1.15	0.652	0.784	0.448	0.537
COc1ccc(/C=C/C(=O)Nc2ccccc2C(=O)O)cc1OC [Trans-Tranilast]	1.43	0.649	0.604	1.18	0.865	0.917
CNCc1ccc(C)c(NC(=O)c2ccc(Nc3nc(-c4ccccc4)c4ccccc4n3)cc2)c1	5.12	4.68	3.37	4.9	5.84	4.54
CN1CCN(c2cccc(Nc3nc4c(-c5ccc(S(C)(=O)=O)cc5)cccn4n3)c2)CC1	1.38	1.14	1.07	1.26	0.565	1.25
CNC(=O)[C@@H](NC(=O)[C@H](CC(C)C)[C@H](O)C(=O)NO)C(C)(C)C [Marimastat (BB-2516)]	1.09	2.02	1.14	1.06	0.866	1.4
CC(C)[C@H](NC(=O)[C@H](CC(=O)O)NC(=O)[C@H](CCCCN)NC(=O)[C@@H](N)CCCN=C(N)N)C(=O)N[C@@H](Cc1ccc(O)cc1)C(=O)O [Thymopentin]	1.56	1.19	0.821	0.825	0.557	1.06
COc1ccc2c(Oc3ccc(NC(=O)c4c(C)n(CC(C)(C)O)n(-c5ccccc5)c4=O)nc3)ccnc2c1	1.16	1.01	1.02	3.08	0.897	0.976
NC12CC3CC(CC(C3)C1)C2 [Amantadine HCl]	1.14	0.94	1.01	0.961	0.485	0.875
CCOC(=O)OC(C)OC1=C(C(=O)Nc2ccccn2)N(C)S(=O)(=O)c2ccccc21 (stereo not drawn) [Ampiroxicam]	1.26	1.35	0.928	0.606	0.41	1.47
